About 79,000 compounds went through this panel and 15% of them were active in at least one assay; those are over-represented in the sample as a whole. Active and inactive are the calls of the source. Rule as the data show it: active = growth inhibition above about 70%; inactive = the rest. Where a SMILES comes first, the peptide text is derived from it. The star is where a group is joined. For = O=C*
test: NCI Yeast Anticancer Drug Screen. Data for the bub3 strain (AID 167); settings: S. cerevisiae bub3 mutant strain, at 50.0 µM, active compounds read high
In short: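 In this screen, a yeast mutant lacking normal mitotic checkpoint function is challenged with compound. Relative growth versus vehicle gives the inhibition value.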

SMILES | growth inhibition
CCC(C)C=O (stereo not given) | 10.4% (inactive)
CCCCCCCCC(=O)OCC(=O)c1ccc(-c2ccccc2)cc1 | 3.3% (inactive)
CCNc1nnc(N=Nc2ccccc2)s1 | 7.55% (inactive)
CC(=O)OC(C(=O)Nc1ccc(Br)cc1)c1ccccc1 (stereo not given) | 11.6% (inactive)
CCN(CC)CCCn1cnc2ncccc2c1=O | -9.2% (inactive)
CCC(C)C1CCCCC1OC(=O)CCl (stereo not given) | -9.55% (inactive)
Cc1ccc(S(=O)(=O)CC(=O)CC(=O)C(=O)Nc2ccc(C)cc2C)cc1 | -8.55% (inactive)
COC(=O)c1cc2ccc1OCC#CC#CCOc1ccc(cc1C(=O)OC)OCC#CC#CCO2 | -0.7% (inactive)
O=C(O)c1ccc2c(Cl)ccc3c2c1CC3 | -26.2% (inactive)
COc1ccc(NC(=O)C2C(=O)N(c3ccc(OC)cc3)C(=O)/C2=N\N)cc1 (stereo not given) | 19.4% (inactive)
CCOC(=O)CCC(NC(=O)c1ccc(N(C)C=O)cc1)C(=O)OCC (stereo not given) | 6.45% (inactive)
Cc1ccc(CCS(=O)(=O)N=[N+]=[N-])cc1 | -20% (inactive)
C=CCOc1cc2c(cc1C(C)c1ccc(OC)cc1)OCO2 (stereo not given) | 14.5% (inactive)
Brc1cccc2ccc3ccccc3c12 | 32% (inactive)
CCNC(=O)Nc1nc2ccccc2s1 | -23.8% (inactive)
CCN(CC)CCCC(C)NCCCN (stereo not given) | -23.3% (inactive)
O=C(OCc1ccccc1CN1CCCC1)c1cccc(Cl)c1 | 8.35% (inactive)
COc1ccc2c(c1)CCC1=C2CC2C(=O)C1(C)CCC2(C)OC(C)=O (stereo not given) | 10.1% (inactive)
CSCCC(NC(=O)C(Cc1ccccc1)NC=O)C(=O)O (stereo not drawn) (For-Phe-Met-OH; configuration not given here) | 19.4% (inactive)
COC(=O)/C(C#N)=C/c1cccnc1 | -5.45% (inactive)

SMILES | growth inhibition
CCOC(=O)Oc1ccc(Cl)cc1Cl | -4.4% (inactive)
COC(=O)c1nc(N)nc(C(=O)OC)c1C(=O)c1c(C)[nH]c2ccccc12 | -28.4% (inactive)
CN1C(C(=O)Nc2ccccn2)=C(O)c2ccccc2S1(=O)=O | -1.75% (inactive)
OCC(O)C(O)C(O)c1nn(-c2ccc(Cl)cc2)c2nc3cc(Cl)c(Cl)cc3nc12 (stereo not given) | 4.4% (inactive)
Cc1ccc(NC(=S)NC(=O)c2ccccc2)cc1 | 3.3% (inactive)
Cc1cccc(/C=N/NC(=S)NCCc2ccccn2)n1 | 9.55% (inactive)
CC(=O)NC(CCCCNC(=O)OC(C)(C)C)C(=O)O (stereo not given) | -2.85% (inactive)
Nc1nc(Cl)nc(Cl)n1 | -52.4% (inactive)
Cc1ccc2c(c1)nc(N)n[n+]2[O-] | -8.95% (inactive)
NC(=S)N/N=C/C=C/c1ccco1 | 20.3% (inactive)
CC(=O)Nc1c(OC(C)=O)ccc2cc(Br)ccc12 | -0.25% (inactive)
C/C(=N\NS(=O)(=O)c1ccc(N)cc1)c1ccc(C)cc1C | -28.6% (inactive)
COC(=O)/C(C=Nc1ccccc1)=C(/C)O | 11.4% (inactive)
CC(=O)NNc1nc(C)c(C(=O)/C=C/c2ccc(/C=C/C(=O)c3sc(NNC(C)=O)nc3C)cc2)s1 | -13.2% (inactive)
C[n+]1cccc(C(=O)c2ccccc2)c1 | -0.55% (inactive)
S=c1nn[nH]n1-c1cccc2ccccc12 | -10.8% (inactive)
CCCCCC(=C/c1ccccc1)/C=N/N1CCN(/N=C/C(=C/c2ccccc2)CCCCC)CC1 | -0.85% (inactive)
CCCCNCCCNCCCC | 25.5% (inactive)
CC(C)(C)C1(C#N)C(=O)N(c2ccc(Cl)cc2)C12c1ccccc1-c1ccccc12 (stereo not given) | -4.5% (inactive)
CC12NC(=O)NC1(C)NC(=O)N2 (stereo not given) | -29.6% (inactive)

test: NCI Yeast Anticancer Drug Screen. Data for the mlh1 rad18 strain (AID 175); settings: S. cerevisiae mlh1 rad18 strain growth inhibition; at 50.0 µM; active compounds read high
In short: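 Steps: expose repair-defective yeast to compound; measure growth; express inhibition against vehicle-treated controls.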

SMILES | growth inhibition
CCC(C)C=O (stereo not given) | -8.3% (inactive)
CCCCCCCCC(=O)OCC(=O)c1ccc(-c2ccccc2)cc1 | 3.65% (inactive)
CCNc1nnc(N=Nc2ccccc2)s1 | 3.65% (inactive)
CC(=O)OC(C(=O)Nc1ccc(Br)cc1)c1ccccc1 (stereo not given) | -6.65% (inactive)
CCN(CC)CCCn1cnc2ncccc2c1=O | -3.3% (inactive)
CCC(C)C1CCCCC1OC(=O)CCl (stereo not given) | -18.6% (inactive)
Cc1ccc(S(=O)(=O)CC(=O)CC(=O)C(=O)Nc2ccc(C)cc2C)cc1 | 12.8% (inactive)
COC(=O)c1cc2ccc1OCC#CC#CCOc1ccc(cc1C(=O)OC)OCC#CC#CCO2 | 19.2% (inactive)
O=C(O)c1ccc2c(Cl)ccc3c2c1CC3 | 21.5% (inactive)
COc1ccc(NC(=O)C2C(=O)N(c3ccc(OC)cc3)C(=O)/C2=N\N)cc1 (stereo not given) | 3.35% (inactive)
CCOC(=O)CCC(NC(=O)c1ccc(N(C)C=O)cc1)C(=O)OCC (stereo not given) | 12.3% (inactive)
Cc1ccc(CCS(=O)(=O)N=[N+]=[N-])cc1 | -3.4% (inactive)
C=CCOc1cc2c(cc1C(C)c1ccc(OC)cc1)OCO2 (stereo not given) | -0.6% (inactive)
Brc1cccc2ccc3ccccc3c12 | 75.7% (active)
CCNC(=O)Nc1nc2ccccc2s1 | -21.4% (inactive)
CCN(CC)CCCC(C)NCCCN (stereo not given) | -10% (inactive)
O=C(OCc1ccccc1CN1CCCC1)c1cccc(Cl)c1 | 2.65% (inactive)
COc1ccc2c(c1)CCC1=C2CC2C(=O)C1(C)CCC2(C)OC(C)=O (stereo not given) | -14.2% (inactive)
CSCCC(NC(=O)C(Cc1ccccc1)NC=O)C(=O)O (stereo not drawn) (For-Phe-Met-OH; configuration not given here) | -11.5% (inactive)
COC(=O)/C(C#N)=C/c1cccnc1 | -15.7% (inactive)

SMILES | growth inhibition
CCOC(=O)Oc1ccc(Cl)cc1Cl | -3.8% (inactive)
COC(=O)c1nc(N)nc(C(=O)OC)c1C(=O)c1c(C)[nH]c2ccccc12 | -25.6% (inactive)
CN1C(C(=O)Nc2ccccn2)=C(O)c2ccccc2S1(=O)=O | 8.25% (inactive)
OCC(O)C(O)C(O)c1nn(-c2ccc(Cl)cc2)c2nc3cc(Cl)c(Cl)cc3nc12 (stereo not given) | 0.85% (inactive)
Cc1ccc(NC(=S)NC(=O)c2ccccc2)cc1 | 24.4% (inactive)
Cc1cccc(/C=N/NC(=S)NCCc2ccccn2)n1 | -2.85% (inactive)
CC(=O)NC(CCCCNC(=O)OC(C)(C)C)C(=O)O (stereo not given) | -39.1% (inactive)
Nc1nc(Cl)nc(Cl)n1 | -12.2% (inactive)
Cc1ccc2c(c1)nc(N)n[n+]2[O-] | -39.5% (inactive)
NC(=S)N/N=C/C=C/c1ccco1 | 52% (inactive)
CC(=O)Nc1c(OC(C)=O)ccc2cc(Br)ccc12 | 8.85% (inactive)
C/C(=N\NS(=O)(=O)c1ccc(N)cc1)c1ccc(C)cc1C | -16.5% (inactive)
COC(=O)/C(C=Nc1ccccc1)=C(/C)O | -1.2% (inactive)
CC(=O)NNc1nc(C)c(C(=O)/C=C/c2ccc(/C=C/C(=O)c3sc(NNC(C)=O)nc3C)cc2)s1 | -35.1% (inactive)
C[n+]1cccc(C(=O)c2ccccc2)c1 | 6.5% (inactive)
S=c1nn[nH]n1-c1cccc2ccccc12 | -3.8% (inactive)
CCCCCC(=C/c1ccccc1)/C=N/N1CCN(/N=C/C(=C/c2ccccc2)CCCCC)CC1 | 11.2% (inactive)
CCCCNCCCNCCCC | 2.6% (inactive)
CC(C)(C)C1(C#N)C(=O)N(c2ccc(Cl)cc2)C12c1ccccc1-c1ccccc12 (stereo not given) | 20.4% (inactive)
CC12NC(=O)NC1(C)NC(=O)N2 (stereo not given) | 11.6% (inactive)
